This note sets out measurements from PubChem BioAssay AID1566 (Sanford-Burnham Center for Chemical Genomics, 2009).

Values joined by “and” are separate entries in the source; they are usually repeats but may differ in a detail not shown here. Equal entries are not always repeated. Screen size: about 290,000 compounds; about 1,800 (0.62%) were called active. Cut-off read from the data, not from the text of the source: active = inhibition above about 50%; inactive = the rest. Only a selection was taken, and actives are over-represented in it overall.

The test is described as follows: NOD2 signaling inhibitors, cell-based, luminescence, uHTS, HEK293 (AID 1566). The settings on record: HEK293 NOD2/NF-kB luciferase reporter, at 4 µM, stronger effect = higher value.
Take `NC(=O)c1cccnc1Nc1ccccc1F`: the inhibition is -1.6% (inactive). To `CCCCn1c(N)c(N(CCOC)C(=O)c2ccc(Cl)c(S(=O)(=O)N3CCCC3)c2)c(=O)[nH]c1=O` belongs -2.8% (inactive). To `CCOc1ccc(CN(C(=O)c2oc3ccccc3c2C)C2CCS(=O)(=O)C2)cc1` (stereo not given) belongs -8.4% (inactive); to `Cc1ccccc1Nc1ccc2nonc2c1[N+](=O)[O-]`, 17.9% (inactive). For `CCn1c(SCC(=O)Nc2nc(-c3ccccc3)cs2)nnc1-c1ccccc1O`, the inhibition was 11.1% (inactive). For `Cc1cccc(NC2=NCC(=O)N2CCc2ccccc2)c1`, the inhibition was -0.2% (inactive).

Turning to `Cc1c(=O)n(OCc2ccccn2)c2ccccc2[n+]1[O-]`, the inhibition was 9.3% (inactive). As for `Cc1cc(-c2ccc([N+](=O)[O-])cc2)nc2ccccc12`, the figure is -13.5% (inactive); as for `COc1ccccc1-c1nc(C#N)c(N2CCN(c3ccccc3)CC2)o1`, -1.7% (inactive). As for `Cc1cc(C2=NNC(=NC3CC3)SC2)c(C)n1Cc1ccco1`, the figure is 85.3% (active); as for `OCCN(CCO)CC(O)COc1ccc(Br)cc1` (stereo not given), 19% (inactive) and 15.4% (inactive); as for `O=C(NC1CCCN(CCc2ccccc2)C1)c1c(F)cccc1F` (stereo not given), 4.3% (inactive).

On to `COc1ccc(-c2cc(=O)oc3cc(OCC(C)=O)ccc23)cc1`, for which the inhibition is -11.8% (inactive).

`Cc1nc(N2CCN(c3ccccn3)CC2)c2c(C)c(C(=O)Nc3ccc(F)cc3F)sc2n1`: the inhibition is 3.4% (inactive).

With `Cc1cc(C2=NNC(=NC3CC3)SC2)c(C)n1-c1ccccc1`, the inhibition was 90.5% (active). Consider `NS(=O)(=O)c1ccc(CCNc2ncnc3sccc23)cc1`, for which the inhibition was 34.1% (inactive). Turning to `CCOC(=O)C1CCN(c2ncnc3c2cnn3-c2ccc(OC)cc2)CC1`, the inhibition was 23.8% (inactive).

On to `Cc1cc(OCC(=O)Nc2ccncc2)ccc1Cl`, for which the inhibition was 39.6% (inactive).

`O=C(N/N=C/c1ccco1)c1cccc(NC(=O)c2ccccc2Cl)c1`: the inhibition was 50.6% (active). In the case of `CCCCCCCCCc1nc2sc3c(c2c(=O)n1NC(=O)c1ccc([N+](=O)[O-])cc1)CC(C)(C)OC3`, the inhibition was 57% (active).

As for `O=C(Nc1nnc(S(=O)(=O)N2CCCCC2)s1)c1ccc(Cl)cc1`, the inhibition was 47.8% (inactive). For `CCOc1ccccc1N1CCN(C(=O)c2c(Cl)cnn2C)CC1`, the inhibition was 9.1% (inactive). Regarding `COc1ccc(NC(C)=O)cc1S(=O)(=O)NC(Cc1ccccc1)C(=O)O` (stereo not given), the inhibition is -25.7% (inactive).

In the case of `CCCc1cc(C(=O)Nc2ccc(C(=O)c3ccc(C)cc3)cc2)n(C)n1`, the inhibition was 23.6% (inactive).

For `CCC(=O)Nc1nnc(/C=C/c2ccccc2)s1`, the inhibition was -60.7% (inactive). For the compound `CCOC(=O)c1sc2nc(C)nc(NCc3ccc(Cl)cc3)c2c1C`, the inhibition is 51.3% (active).

Regarding `O=C(Nc1ccc(Cl)cc1)c1ccncc1`, the inhibition was -5% (inactive). For `O=C1OCC2=C1C(c1ccccc1)CC(=O)N2c1ccc(F)cc1` (stereo not given), the inhibition is -3.1% (inactive). As for `CCOc1ccc(C(=O)CSCCC(=O)O)cc1`, the inhibition was 53.4% (active). `CCOC(=O)CSc1nc(Nc2ccc3c(c2)OCO3)c2ccccc2n1`: the inhibition was 85.7% (active). As to `COc1ccc(/C=C/c2c(-c3ccc(OC)cc3)oc3ccc(-c4ccc(OC)cc4)cc23)cc1`, the inhibition is 4.5% (inactive). For the compound `c1ccc(CNc2ncnc3ccccc23)cc1`, the inhibition is 55.3% (active). As to `CC1C(=O)N(Cc2ccccc2)c2ccccc2N1C(=O)c1ccccc1` (stereo not given), the inhibition was 13.9% (inactive).

With `Cc1cc(C(=O)NCC2COc3ccccc3O2)c2ccccc2n1` (stereo not given), the inhibition was 17.7% (inactive). Take `CCOC(=O)c1sc2cccc(Cl)c2c1N`: the inhibition is 10.6% (inactive). On to `Cc1cccc(OCC(=O)N/N=C2/SCC(=O)N2Cc2ccco2)c1`, for which the inhibition was 14.5% (inactive). Take `C=CCc1cccc(/C=N/NC(=O)C[n+]2ccccc2)c1O`: the inhibition is 53.2% (active). Regarding `COc1cc(NC(=O)CCS(=O)(=O)c2ccc3c(c2)n(C)c(=O)c(=O)n3C)cc(OC)c1`, the inhibition is -1.3% (inactive). On to `COc1ccc(/C=C2\CCC/C(=C\c3ccc(OC)c(OC)c3OC)C2=O)c(OC)c1OC`, for which the inhibition was -10.3% (inactive). As for `Cc1cc2ncc(C(=O)Nc3ccsc3C(=O)O)c(C)n2n1`, the inhibition is 20.1% (inactive). Regarding `CC1CCN(C(=O)Cn2c(=O)oc3ccccc32)CC1`, the inhibition is -2.3% (inactive).

As to `COCCCN=C1NN=C(c2cc(C)n(-c3ccccc3F)c2C)CS1`, the inhibition was -10.1% (inactive). As for `CCn1c(SCC(=O)N2CCN(c3ccccc3)CC2)nnc1-c1c[nH]c2ccccc12`, the inhibition was 6.3% (inactive).

For the compound `O=C(N/N=C/c1ccc([N+](=O)[O-])o1)C1CCCC1`, the inhibition is 60.2% (active). As to `Cc1ccc(C(=O)NNC(=O)CCN2C(=O)C3CCCCC3C2=O)cc1` (stereo not given), the inhibition was 11.6% (inactive). `Cc1ccc(S(=O)(=O)Nc2ccc3nc(C)sc3c2)cc1`: the inhibition is 29.3% (inactive). Consider `CCc1nnc(NC(=O)CSc2nc(C)cc(C)c2C#N)s1`, for which the inhibition is -111% (inactive). Consider `Cc1cc(C=C2C(=O)c3ccccc3C2=O)c(C)n1-c1ccccc1`, for which the inhibition was 5.9% (inactive). To `O=C(c1cc2ccccc2oc1=O)N1CCCCCCC1` belongs 9.4% (inactive); to `COc1ccccc1CNC(=O)CCc1nnc2ccc(NCCCN3CCCC3=O)nn12`, 12.8% (inactive). As to `CC(=O)Oc1cccc(N2C(=O)C3CC=CCC3C2=O)c1` (stereo not given), the inhibition was 2.7% (inactive). Regarding `Cc1cccc(NC(=O)COC(=O)C2C3CC4OC(=O)C2C4C3)c1C` (stereo not given), the inhibition is -27.4% (inactive). With `CCc1ccc(C(O)(C(C)C)C(CN2CCOCC2)c2ccccc2)cc1` (stereo not given), the inhibition is 0.6% (inactive). For the compound `Cc1cc(C(=O)CN2C(=O)c3ccccc3S2(=O)=O)c(C)n1-c1ccccc1`, the inhibition is 64.2% (active).

`Cc1ccc(C(=O)Nc2cc3ccccc3oc2=O)cc1`: the inhibition was 69.7% (active).

In the case of `Cc1cc2c(s1)c1cnn(Cc3ccccc3F)c(=O)c1n2C`, the inhibition was 10.1% (inactive). In the case of `COc1ccccc1OCc1nnc(SCC(=O)N2CCCC2)o1`, the inhibition is 4.2% (inactive). To `O=S(=O)(NCc1ccccn1)c1cc(Cl)ccc1Cl` belongs -6% (inactive); to `C=CCN=C1NN=C(c2cc(C)n(CC=C)c2C)CS1`, 73.6% (active); to `COc1ccc(Cc2nc3ccc(C(=O)NCCn4cccn4)cc3o2)cc1`, -0.5% (inactive). Consider `CCCCCn1ccc(=N)cc1`, for which the inhibition was 31.1% (inactive). As to `O=C1/C(=C\c2cccc(O)c2O)SC(=S)N1Cc1ccccc1`, the inhibition is 7.8% (inactive).

As for `S=C(NCc1cccnc1)Nc1cccc2ccccc12`, the inhibition was -6.2% (inactive). In the case of `COCCn1c(C)cc(C2=NNC(=Nc3ccc(Cl)cc3Cl)SC2)c1C`, the inhibition was 8.7% (inactive). As for `CC(C)Cc1ccc(C(C)C(=O)Nc2ccccc2O)cc1` (stereo not given), the figure is 22.9% (inactive). With `Oc1ccc(-c2nccc(-c3cccs3)n2)cc1`, the inhibition was -139% (inactive). As to `O=C(CC(Nc1ccc(Cl)cc1)C(=O)O)c1ccccc1` (stereo not given), the inhibition was 20.4% (inactive). For `O=C(O)c1cc(N/N=C/c2ccc3c(c2)OCO3)ccc1Cl`, the inhibition is -118% (inactive).

For `Cc1nc2cc(N3CCCCC3)c(NC(=O)c3ccncc3)cc2c(=O)n1Cc1ccccc1`, the inhibition was 10.5% (inactive). As for `O=S(=O)(Nc1cccc(-c2cn3cccnc3n2)c1)c1ccc(F)cc1`, the figure is 0.9% (inactive); as for `Cc1ccccc1NC(=O)N1CCCC(c2nc(-c3ccc(C(C)C)cc3)no2)C1` (stereo not given), 72.9% (active); as for `COc1ccc(NC(=O)c2c(NC(=O)CNCc3ccco3)sc3c2CCC3)cc1`, 6.3% (inactive). As for `CC(=O)c1c(C)[nH]c(C(=O)OCC(=O)Nc2ccc(Cl)cc2[N+](=O)[O-])c1C`, the figure is 51% (active); as for `COc1ccccc1NC(=O)c1cc2n(n1)C(C(F)(F)F)CC(c1ccc3c(c1)OCO3)N2` (stereo not given), 35.9% (inactive). With `CCCCOCC(O)CN1CCN(C(C)=O)CC1` (stereo not given), the inhibition was 10.9% (inactive).

As for `Cc1ccccc1C(=O)N1CCN(C(c2ccccc2)c2ccccc2)CC1`, the inhibition was 46.9% (inactive).

Regarding `Cc1csc(NC(=O)c2c(O)c3c(n(CC(C)C)c2=O)CCCC3)n1`, the inhibition was 23.7% (inactive).

For `CCn1c(C)c(C(C)=O)c(N2CCN(c3ccc(OC)cc3)CC2)nc1=S`, the inhibition is 12.6% (inactive). As for `O=C(Nc1ccc(N2CCCCC2)cc1)c1cccnc1Cl`, the figure is -2.2% (inactive); as for `Cc1onc(-c2ccccc2Cl)c1C(=O)N1CCCCC1C(=O)O` (stereo not given), 8% (inactive); as for `CC1=CC(=C2C(=O)c3ccccc3C2=O)C=C(C)O1`, -31.6% (inactive). For the compound `c1ccc(-c2ccccc2OCCCN2CCOCC2)cc1`, the inhibition was -29.3% (inactive). On to `COc1ccc(NC(=O)CSc2nc3nc(-c4cccs4)cc(C(F)(F)F)c3c(=O)[nH]2)c(OC)c1`, for which the inhibition was 22.2% (inactive). `O=C(N/N=C/c1cc([N+](=O)[O-])ccc1O)NC12CC3CC(CC(C3)C1)C2`: the inhibition was 64% (active). As for `CCOC(=O)c1[nH]c2ccc(OCC)cc2c1NC(=O)CN1CCC2(CC1)OCCO2`, the figure is -2.2% (inactive); as for `Cc1c(O)nc(SCC(=O)Nc2cccc(C(F)(F)F)c2)n(-c2ccccc2)c1=O`, -0.1% (inactive). `O=C(CCSc1nc(-c2ccco2)cc(C(F)(F)F)n1)N1CCN(c2ccccc2)CC1`: the inhibition was -17.1% (inactive). In the case of `Cc1ccc(NC(=O)c2cc(C)n(-c3cccc(C)c3)c2C)cc1`, the inhibition was -26.4% (inactive). As to `CCSc1nsc(NC(=O)Nc2ccccc2F)n1`, the inhibition is -32.2% (inactive). Turning to `CC(=O)c1c(C)[nH]c(C(=O)OCC(=O)Nc2cc(Cl)ccc2[N+](=O)[O-])c1C`, the inhibition is 5.7% (inactive). Consider `COc1ccc(OCC(=O)Nc2cccc(NC(=O)c3ccco3)c2)cc1`, for which the inhibition is 1.8% (inactive). `CCCCn1c(SCC(=O)N2CCC(C)CC2)nc2ccsc2c1=O`: the inhibition was -2.9% (inactive). To `O=C(Nc1cc(Cl)ccc1O)c1cc2n(n1)C(C(F)(F)F)CC(c1ccc3c(c1)OCO3)N2` (stereo not given) belongs 53.1% (active); to `CCOc1cc(/C=N/NC(=O)c2cc(C3CC3)[nH]n2)ccc1O`, -2.8% (inactive).

As for `CCn1cnc2cc(NS(=O)(=O)c3ccc(OC)c(OC)c3)ccc21`, the inhibition was 0% (inactive).
